Values joined by “and” are separate entries in the source; they are usually repeats but may differ in a detail not shown here. Equal values may be shown once. Records with an inconclusive call do not appear. Some structures have more than one record in an assay (separate samples or runs), and their calls can disagree. Active and inactive are the calls of the source. Calls follow the shape of the dose curve; as a rule, active = well fitted curve in the direction sought with a large enough effect; inconclusive = small, poorly fitted or top-dose-only effect, or another doubt; inactive = no such curve, though single readings can be large; an effect the other way counts as inactive or inconclusive.
What was measured:
CRL-7250 = normal cell line; test: Cytotoxic Profiling of Annotated Libraries Using Quantitative High-Throughput Screening (AID 1296008); details: Five cell lines viability, CellTiter-Glo ATP luminescence, 48-72 h; max response: hits give low values; also: nearly all actives have a fitted effect of over 60% in size
In short: (§1)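 Compounds were pin-transferred onto cells and incubated 48 or 72 hr at 37 degree Celsius, 95% humidity. CellTiter-Glo was added, plates sat 10 min at room temperature, then ATP-coupled luminescence was imaged as the viability read-out.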

HaCat [1] = test: as above; details: Five cell lines viability, CellTiter-Glo ATP luminescence, 48-72 h; max response: hits give low values
In short: as §1

KB-3-1 = test: as above; details: Five cell lines viability, CellTiter-Glo ATP luminescence, 48-72 h; max response: hits give low values
In short: as §1

NIH3T3 = test: as above; details: Five cell lines viability, CellTiter-Glo ATP luminescence, 48-72 h; max response: hits give low values
In short: as §1

UISO = test: qHTS assay to identify novel small-molecules to repurpose for Merkel cell carcinoma treatment (AID 1296009); details: MCC and control cell lines, CellTiter-Glo viability, 72 h; series mostly up to 46 µM; also: nearly all actives have a fitted effect of over 60% in size
In short: (§2)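 Luminescence from CellTiter-Glo, read 10 min after addition at room temperature, reported viability following a 72 hr, 37 degree celsius treatment with NPC or MIPE compounds in titration; values normalized to plate controls.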

C33A = test: Primary qHTS to identify gynecologic anti-cancer compounds using libraries of approved drugs and bioactive compounds (AID 1345084); details: Gynecologic cancer cell panel viability, ATPlite luminescence, 48 h; series mostly up to 57.5 µM; also: nearly all actives have a fitted effect of over 55% in size
In short: (§3)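 Cells, 1,000 per well, plated 16 h, then exposed 48 h at 37 C to compounds. Viability by ATPlite luminescence after 15 min at room temperature.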

CASKI = test: as above; details: Gynecologic cancer cell panel viability, ATPlite luminescence, 48 h; series mostly up to 57.5 µM
In short: as §3

Es-2 = test: as above; details: Gynecologic cancer cell panel viability, ATPlite luminescence, 48 h; series mostly up to 57.5 µM
In short: as §3

HeLa = test: as above; details: Gynecologic cancer cell panel viability, ATPlite luminescence, 48 h; series mostly up to 57.5 µM
In short: as §3

Hek293T [2] = test: as above; details: Gynecologic cancer cell panel viability, ATPlite luminescence, 48 h, control line for the selectivity index; series mostly up to 57.5 µM
In short: as §3

MCC-13 = test: qHTS assay to identify novel small-molecules to repurpose for Merkel cell carcinoma treatment (AID 1296009); details: MCC and control cell lines, CellTiter-Glo viability, 72 h; series mostly up to 46 µM; also: nearly all actives have a fitted effect of over 60% in size
In short: as §2

MKL-1 = test: as above; details: MCC and control cell lines, CellTiter-Glo viability, 72 h; series mostly up to 46 µM
In short: as §2

MKL-2 = test: as above; details: MCC and control cell lines, CellTiter-Glo viability, 72 h; series mostly up to 46 µM
In short: as §2

WaGa = test: as above; details: MCC and control cell lines, CellTiter-Glo viability, 72 h; series mostly up to 46 µM
In short: as §2

HEK293 = test: Cytotoxic Profiling of Annotated Libraries Using Quantitative High-Throughput Screening (AID 1296008); details: Five cell lines viability, CellTiter-Glo ATP luminescence, 48-72 h; max response: hits give low values; also: nearly all actives have a fitted effect of over 60% in size
In short: as §1

CAOV3 = test: Primary qHTS to identify gynecologic anti-cancer compounds using libraries of approved drugs and bioactive compounds (AID 1345084); details: Gynecologic cancer cell panel viability, ATPlite luminescence, 48 h; series mostly up to 57.5 µM; also: nearly all actives have a fitted effect of over 55% in size
In short: as §3

HEK293T [3] = test: qHTS assay to identify novel small-molecules to repurpose for Merkel cell carcinoma treatment (AID 1296009); details: MCC and control cell lines, CellTiter-Glo viability, 72 h; at 44.8 µM (top of the series) unless noted; also: nearly all actives have a fitted effect of over 60% in size
In short: as §2

HACAT [4] = test: as above; details: MCC and control cell lines, CellTiter-Glo viability, 72 h; series mostly up to 44.8 µM
In short: as §2

MCC-26 = test: as above; details: MCC and control cell lines, CellTiter-Glo viability, 72 h; series mostly up to 46 µM
In short: as §2
% is scaled to controls: 0 for no effect and ±100 for the full control effect; potency is read from the fitted curve at half-maximal effect.

O=C(Nc1cc(C(F)(F)F)cc(C(F)(F)F)c1)c1cc(Cl)ccc1O
active: Potency (CRL-7250) 3.72 µM and 3.26 µM | Potency (HaCat [1]) 2.64 µM and 2.91 µM | Potency (KB-3-1) 264 nM and 731 nM | Potency (NIH3T3) 3.32 µM and 5.8 µM | Potency (UISO) 2350 nM | Potency (C33A) 3160 nM | Potency (CASKI) 3550 nM | Potency (Es-2) 5010 nM | Potency (HeLa) 2240 nM | Potency (Hek293T [2]) 2510 nM

CC(C)[C@H](C(=O)Nc1ccc(C(=O)NO)cc1)c1ccccc1
active: Potency (CRL-7250) 4.18 µM | Potency (HaCat [1]) 5.9 µM | Potency (KB-3-1) 2350 nM | Potency (MCC-13) 5260 nM | Potency (MKL-1) 935 nM | Potency (MKL-2) 833 nM | Potency (UISO) 3320 nM | Potency (WaGa) 662 nM

Cc1cc(Nc2cc(CN3CCOCC3)c3nc(C)c(Cc4ccc(Cl)cc4F)n3n2)n[nH]1
inactive: max response (HaCat [1]) -23.1% | Potency (C33A) | Potency (CAOV3) | Potency (CASKI) | Potency (Hek293T [2])
active: Potency (HEK293) 11.8 µM and 16.4 µM | Potency (HaCat [1]) 14.8 µM | Potency (KB-3-1) 4.18 µM and 5.17 µM | Potency (NIH3T3) 13.2 µM and 11.6 µM | Potency (UISO) 23500 nM | Potency (HeLa) 14100 nM

CCCNC(=O)Nc1ccc(Oc2ncnc3cc(OC)c(OC)cc23)cc1Cl
inactive: max response (CRL-7250) -26.7% and 2.06% | max response (HaCat [1]) 0.131% and 2.87% | max response (KB-3-1) 4.92% | max response (NIH3T3) -7.41% and 0.662% | outcome (HEK293T [3]) | Potency (MCC-13) | Potency (MKL-1) | Potency (MKL-2) | Potency (UISO) | Potency (WaGa) | Potency (C33A) | Potency (CAOV3) | Potency (CASKI) | Potency (Es-2) | Potency (HeLa) | Potency (Hek293T [2])

C=CC(=O)N1CCC[C@@H](n2nc(-c3ccc(Oc4ccccc4)cc3)c3c(N)ncnc32)C1
inactive: max response (CRL-7250) 2.95% | max response (KB-3-1) -15.2% and 0.931% | Potency (MCC-13) | Potency (MKL-1) | Potency (UISO) | Potency (C33A) | Potency (CASKI) | Potency (Es-2) | Potency (HeLa) | Potency (Hek293T [2])
active: Potency (HaCat [1]) 1.32 µM | Potency (HACAT [4]) 1300 nM

CC(C)c1cc(C(=O)N2Cc3ccc(CN4CCN(C)CC4)cc3C2)c(O)cc1O
active: Potency (CRL-7250) 0.935 µM | Potency (HaCat [1]) 264 nM and 206 nM | Potency (KB-3-1) 73.1 nM | Potency (NIH3T3) 418 nM and 291 nM | Potency (MCC-13) 469 nM | Potency (UISO) 469 nM | Potency (CAOV3) 3980 nM
inactive: Potency (MKL-2)

C=C1C(=CC=C2CCCC3(C)[C@@H]([C@H](C)C=CC=CC(O)(CC)CC)CC[C@@H]23)C[C@@H](O)C[C@@H]1O (stereo partly specified)
inactive: max response (CRL-7250) 4.9% | outcome (HaCat [1]) | outcome (KB-3-1) | Potency (HACAT [4]) | Potency (MCC-13) | Potency (MCC-26) | Potency (MKL-1) | Potency (UISO)
active: Potency (MKL-2) 14800 nM | Potency (WaGa) 11800 nM

C=C1C(=CC=C2CCC[C@]3(C)[C@@H]([C@H](C)C=C[C@H](C)C(C)C)CC[C@@H]23)C[C@@H](O)C[C@@H]1O
inactive: max response (CRL-7250) -0.207% | outcome (HaCat [1]) | outcome (KB-3-1) | Potency (HACAT [4])
active: Potency (MCC-26) 14800 nM | Potency (MKL-1) 1180 nM | Potency (MKL-2) 332 nM | Potency (UISO) 8330 nM | Potency (WaGa) 118 nM

O=C(C=Cc1cccnc1)NCCCCC1CCN(C(=O)c2ccccc2)CC1
active: Potency (CRL-7250) 0.0743 µM | Potency (HaCat [1]) 0.372 µM | Potency (KB-3-1) 13.2 nM | Potency (NIH3T3) 37.2 nM | Potency (MCC-13) 52.6 nM | Potency (MCC-26) 20.9 nM | Potency (MKL-2) 20.9 nM | Potency (UISO) 20.9 nM | Potency (WaGa) 16.6 nM

COc1cc(C(=O)NS(=O)(=O)c2ccccc2C)ccc1Cc1cn(C)c2ccc(NC(=O)OC3CCCC3)cc12
active: Potency (UISO) 20900 nM
inactive: outcome (CRL-7250) | max response (KB-3-1) -2.66% | Potency (MKL-1) | Potency (WaGa) | Potency (C33A) | Potency (CAOV3) | Potency (CASKI) | Potency (Es-2) | Potency (HeLa) | Potency (Hek293T [2])

COc1cc2c(Oc3ccc4[nH]c(C)cc4c3F)ncnc2cc1OCCCN1CCCC1
active: Potency (CRL-7250) 8.2 µM | Potency (HaCat [1]) 8.33 µM and 7.31 µM | Potency (NIH3T3) 1.87 µM and 2.06 µM
inactive: Potency (MCC-13) | Potency (UISO) | Potency (WaGa) | Potency (Es-2) | Potency (HeLa) | Potency (Hek293T [2])

O=C(CCCCCCNC(=O)c1cnc(N(c2ccccc2)c2ccccc2)nc1)NO
active: Potency (HEK293) 13.2 µM and 7.31 µM | Potency (HaCat [1]) 16.6 µM | Potency (KB-3-1) 11.8 µM and 8.2 µM | Potency (MKL-1) 9350 nM | Potency (MKL-2) 5900 nM | Potency (WaGa) 2960 nM | Potency (HeLa) 11200 nM

C=CC(=O)Nc1cc2c(Nc3ccc(F)c(Cl)c3)ncnc2cc1OCCCN1CCOCC1
active: Potency (HEK293) 7.5 µM | Potency (HaCat [1]) 0.0094 µM | Potency (NIH3T3) 4730 nM | Potency (CAOV3) 10000 nM | Potency (CASKI) 8910 nM
inactive: outcome (KB-3-1) | Potency (MCC-13) | Potency (MCC-26) | Potency (Es-2) | Potency (HeLa) | Potency (Hek293T [2])
